Compound activity from PubChem BioAssay.
Rows were chosen to be rich in hits. Some 18% of all compounds tested hit in one or more screens of this group.
LDHA inh – blocks human lactate dehydrogenase A; purified LDHA, NADH/diaphorase-resazurin fluorescence; hits give low values; P00338; 480,000 compounds, 0.15% hits; activity change, % (values are at about 110 or 230 µM); AID 1347041; in the data active = activity change below about -30%; inconclusive = mostly about -25% to -30%;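 also: plate controls were DMSO wells for no effect and wells without enzyme for full effect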
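Human LDH5 at 2 nM final in Tris HCl pH 7.4 with 0.06 mM NADH and 0.2 mM pyruvate, reacted 5 minutes at room temperature. Remaining NADH coupled via diaphorase/resazurin; resorufin fluorescence read at 0 and 20 minutes, normalized to enzyme-free and DMSO wells.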
DT40 TDP1 no CPT – qHTS for Inhibitors of human tyrosyl-DNA phosphodiesterase 1 (TDP1): qHTS in cells in absence of CPT | DT40 Tdp1-/- hTDP1 cells, no CPT, ATP luminescence, 48 h | Potency, µM (series often up to 46.2 µM), without a hit: at the top dose activity change, negative = growth inhibition, most hits filed as inhibitors | 420,000 compounds, 15% hits; also: potency is read from the fitted curve at half-maximal effect; nearly all actives have a fitted effect of over 55% in size
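DT40 Tdp1-/-;hTDP1 cells, no CPT (DMSO vehicle only), 400 cells/well; compounds pin-transferred; ≥48 hr, 37 °C; CellTiter-Glo 30 min RT dark, luminescence read.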
VP16 counter – counter-screen for ROR gamma inhibitors: Gal4-VP16 reporter. Drosophila S2 Gal4-VP16 UAS-luciferase, luminescence, 20 h. Potency, µM (highest dose often 53.6 µM), inactives show at the highest dose activity, negative = inhibition, hits mostly inhibitors. 310,000 compounds, 3.5% hits;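 also: Gal4-VP16 expression switched on by copper sulfate through the metallothionein promoter; potency is read from the fitted curve at half-maximal effect; nearly all actives have a fitted effect of over 50% in size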
DT40 TDP1 CPT – DT40-hTDP1 cell growth loss with CPT. chicken DT40 Tdp1-/-;hTDP1 cells + 20 nM CPT, ATP luminescence, 48 h. Potency, µM (top dose mostly 46.2 µM), for inactives: top-dose activity change, negative = growth inhibition, actives largely listed as inhibitors. 420,000 compounds, 12% hits. AID 686979; also: potency is read from the fitted curve at half-maximal effect; nearly all actives have a fitted effect of over 55% in size
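Cell growth measured by CellTiter-Glo luminescence after a minimum 48 h, 37 C compound exposure with 20 nM CPT in Tdp1-knockout DT40 cells stably expressing hTDP1, seeded 400/well; qHTS titration format.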
RORg inh – inhibitors of mouse ROR gamma transcriptional activity. Drosophila S2 Gal4-RORgamma UAS-luciferase reporter, 20 h. Potency, µM (series often up to 53.6 µM), inactives show at the highest dose activity change, negative = inhibition, usual class: inhibitors. 310,000 compounds, 5.4% hits; also: potency is read from the fitted curve at half-maximal effect; nearly all actives have a fitted effect of over 60% in size
Target sequence (P51450 whole entry, looked up, the tested form may be a part): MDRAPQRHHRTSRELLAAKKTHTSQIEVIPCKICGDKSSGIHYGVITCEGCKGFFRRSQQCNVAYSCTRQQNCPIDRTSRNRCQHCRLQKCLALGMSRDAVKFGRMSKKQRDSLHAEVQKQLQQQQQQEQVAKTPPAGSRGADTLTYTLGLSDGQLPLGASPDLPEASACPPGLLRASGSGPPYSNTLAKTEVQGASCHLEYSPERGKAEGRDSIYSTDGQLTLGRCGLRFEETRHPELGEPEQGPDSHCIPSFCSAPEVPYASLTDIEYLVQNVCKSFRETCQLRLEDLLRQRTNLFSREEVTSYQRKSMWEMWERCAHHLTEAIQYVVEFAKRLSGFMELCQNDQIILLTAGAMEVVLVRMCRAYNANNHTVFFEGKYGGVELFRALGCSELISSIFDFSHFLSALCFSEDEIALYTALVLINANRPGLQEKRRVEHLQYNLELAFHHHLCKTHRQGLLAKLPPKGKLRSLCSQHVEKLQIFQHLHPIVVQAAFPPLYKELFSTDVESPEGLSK
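Using a luciferase readout, inhibitors were identified by reduced reporter activity in Drosophila cells coexpressing a copper-inducible Gal4–ROR gamma fusion and UAS-driven Photinus luciferase, incubated 20 hr after 700 uM copper sulfate.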
IL1B secr inh – inhibitors of inflammasome signaling (IL-1 beta secretion). THP-1 LPS/ATP IL-1B secretion, AlphaLISA, 16 h; hits give low values. activity change, % at 57.5 µM. 360,000 compounds, 4.7% hits. AID 743279; in the data active = activity change below about -50%; inconclusive = mostly about -30% to -49%
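THP-1 cells pretreated 1 hr with compounds (up to 57.5 uM final), then stimulated with LPS (250 ng/mL final) plus ATP (1.25 mM final); secreted IL-1B measured by AlphaLISA after 16 hr, decreased signal indicating inhibition.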
An asterisk follows results filed as active; ! = a repeat was not active; [ ] = dose if it differs, or a comment. Unless noted, calls follow the shape of the dose curve; as a rule, active = well fitted curve in the direction sought with a large enough effect; inconclusive = small, poorly fitted or top-dose-only effect, or another doubt; inactive = no such curve, though single readings can be large; an effect the other way counts as inactive or inconclusive. Unless noted, % is scaled to controls: 0 for no effect and ±100 for the full control effect.

Results for COC(=O)c1ccc2c(c1)N(Cc1cc(C)ccc1C)C(=O)c1ccccc1S2=O (stereo not drawn) ?
VP16 counter: -2%; RORg inh: -16%

What do the screens show for `COc1ccc(CNc2ccc(Cl)cc2)cc1Cn1ccnc1`?
LDHA inh: -3; DT40 TDP1 no CPT: 16µM*; VP16 counter: inconclusive; DT40 TDP1 CPT: inconclusive; RORg inh: 15%; IL1B secr inh: -71*

Results for COc1ccc(C(=O)N/N=C(\Cc2ncc[nH]2)c2ccccc2)cc1 ?
LDHA inh: 0; DT40 TDP1 no CPT: 2.9µM*; VP16 counter: -13%; DT40 TDP1 CPT: 5.2µM*; RORg inh: inconclusive; IL1B secr inh: 42

Results for O=S(=O)(Cc1ccc(Cl)cc1)c1nc2ccccc2nc1NC1CCCC1 ?
LDHA inh: 0

How did O=C(/C=C/c1ccccc1)NC(NC(=S)Nc1ccc(Cl)cc1Cl)C(Cl)(Cl)Cl (stereo not drawn) do in these assays?
LDHA inh: -4; DT40 TDP1 no CPT: 18µM*; VP16 counter: 5µM*; DT40 TDP1 CPT: 21µM*; RORg inh: inconclusive; IL1B secr inh: -10

What do the screens show for `O=C(NCc1ccccc1)c1cc(-c2ccco2)on1`?
LDHA inh: 12; DT40 TDP1 no CPT: inconclusive; VP16 counter: 24%; DT40 TDP1 CPT: -23%; RORg inh: inconclusive; IL1B secr inh: -11

How did Cn1c(=O)c2sccc2n2c(CCCC(=O)Nc3ccc(Cl)cc3)nnc12 do in these assays?
LDHA inh: -1; DT40 TDP1 no CPT: inconclusive; DT40 TDP1 CPT: 21µM*

What do the screens show for `CCN(CC)c1ccc(/C=N/NC(=O)c2ccco2)c(O)c1`?
LDHA inh: -2; DT40 TDP1 no CPT: 2.6µM*; VP16 counter: 3.2µM*; DT40 TDP1 CPT: 5.2µM*; RORg inh: 0.79µM*; IL1B secr inh: 344

How did FC(F)(F)c1cccc(Oc2nc(-c3ccccc3)nnc2C(F)(F)F)c1 do in these assays?
LDHA inh: 2; DT40 TDP1 no CPT: inconclusive; VP16 counter: -11%; DT40 TDP1 CPT: -20%; RORg inh: 20%; IL1B secr inh: inconclusive

Results for CCCC(CC)Sc1nc2c([nH]1)c(=S)n(C)c(=O)n2C (stereo not drawn) ?
LDHA inh: 3; DT40 TDP1 no CPT: 3.7µM*; DT40 TDP1 CPT: 3.7µM*; IL1B secr inh: 35

What do the screens show for `Cc1ccc(NC(=O)CSc2nnc(/N=C/N(C)C)s2)cc1`?
LDHA inh: 5; DT40 TDP1 no CPT: -7%; VP16 counter: -21%; DT40 TDP1 CPT: -14%; RORg inh: 18µM*; IL1B secr inh: -6

What do the screens show for `CCC1CN(C(=O)Nc2ccc(C)cc2)c2cc(C)ccc2O1` (stereo not drawn)?
LDHA inh: 5; DT40 TDP1 no CPT: 16µM*; VP16 counter: -3%; DT40 TDP1 CPT: inconclusive; RORg inh: 7%; IL1B secr inh: -11

What do the screens show for `COc1ccc(OC)c(CNCc2c(C(=O)O)n(Cc3cccc(F)c3)c3cc(OC)ccc23)c1`?
LDHA inh: -1; DT40 TDP1 no CPT: 21µM*; DT40 TDP1 CPT: inconclusive

What do the screens show for `COC(=O)c1c(SC)nc2ccccc2c1OCc1ccccc1C`?
LDHA inh: -3; DT40 TDP1 no CPT: 13µM*; DT40 TDP1 CPT: inconclusive

Results for CC(=O)c1ccc(Nc2ncnc3ccc(Br)cc23)cc1 ?
LDHA inh: -8; DT40 TDP1 no CPT: inconclusive; DT40 TDP1 CPT: -22%; IL1B secr inh: -3

Results for CCC(C)NC(=S)N(C)N (stereo not drawn) ?
LDHA inh: 8

Results for COC(=O)/C(C#N)=C\c1cccc(Oc2ccc(Cl)cc2)c1 ?
LDHA inh: 13

What do the screens show for `CCCCCC1CCNCC1`?
DT40 TDP1 no CPT: 8.9µM*; DT40 TDP1 CPT: 6.3µM*

Results for CCC(C)c1ccccc1NC(=O)COC(=O)c1ccc(N2CCCC2)c([N+](=O)[O-])c1 (stereo not drawn) ?
LDHA inh: -2; DT40 TDP1 no CPT: inconclusive; VP16 counter: 1%; DT40 TDP1 CPT: 21µM*; RORg inh: -15%; IL1B secr inh: 19

What do the screens show for `COC(=O)c1ccc(C2Nc3c(C)cc(C)cc3C3C=CCC32)cc1` (stereo not drawn)?
LDHA inh: 0; DT40 TDP1 no CPT: inconclusive; DT40 TDP1 CPT: inconclusive

How did O=C(Nc1ccc(F)c(Cl)c1)c1cc(C2CCCN(C(=O)C3CC3)C2)on1 (stereo not drawn) do in these assays?
LDHA inh: -2; DT40 TDP1 no CPT: inconclusive; DT40 TDP1 CPT: inconclusive; IL1B secr inh: -16

Results for Cc1csc(NC(=O)c2cc3c(s2)CCC3)n1 ?
LDHA inh: -4; DT40 TDP1 no CPT: inconclusive; VP16 counter: 8.9µM*; DT40 TDP1 CPT: -8%; RORg inh: 2µM*; IL1B secr inh: -3

What do the screens show for `CCOC(=O)c1c(NC(=O)COc2ccccc2C#N)sc2c1CC(C)(C)NC2(C)C`?
LDHA inh: -2; DT40 TDP1 no CPT: 5.8µM*; VP16 counter: inconclusive; DT40 TDP1 CPT: 5.2µM*; RORg inh: inconclusive; IL1B secr inh: 2

Results for Cn1c(O)c(N=NC(=O)c2cc(-c3cccs3)nc3ccccc23)c2ccccc21 ?
LDHA inh: -2; DT40 TDP1 no CPT: inconclusive; VP16 counter: -3%; DT40 TDP1 CPT: inconclusive; RORg inh: inconclusive; IL1B secr inh: 15

How did COc1ccc(N(Cc2cc3ccccc3[nH]c2=O)S(=O)(=O)c2ccccc2)cc1 do in these assays?
LDHA inh: -3; DT40 TDP1 no CPT: 18µM*; VP16 counter: 1%; DT40 TDP1 CPT: inconclusive; RORg inh: 28%; IL1B secr inh: 0

What do the screens show for `O=[N+]([O-])c1cccc(/C=N/Nc2nc(NCc3ccccc3)nc(N3CCOCC3)n2)c1`?
LDHA inh: -7; DT40 TDP1 no CPT: inconclusive; VP16 counter: -12%; DT40 TDP1 CPT: 15µM*; RORg inh: -32%; IL1B secr inh: 18

What do the screens show for `COc1ccc(C2CC(c3ccc(C)o3)=NN2C(C)=O)cc1` (stereo not drawn)?
LDHA inh: -1; DT40 TDP1 no CPT: -16%; VP16 counter: -9%; DT40 TDP1 CPT: 8%; RORg inh: -18%; IL1B secr inh: -1

How did O=C(NC1(C(F)(F)F)N=C(c2ccccc2)N(Cc2ccccc2)C1=O)c1ccc(F)cc1 (stereo not drawn) do in these assays?
LDHA inh: -4; DT40 TDP1 no CPT: inconclusive; DT40 TDP1 CPT: 21µM*

How did O=C(Nc1nnc(C2CC2)s1)c1ccc(Cl)c(S(=O)(=O)N2CCc3ccccc32)c1 do in these assays?
LDHA inh: 0

How did CC1(C)C2CCC1(CS(=O)(=O)N1CCN(c3ccc(F)cc3)CC1)C(=O)C2 (stereo not drawn) do in these assays?
LDHA inh: -7; DT40 TDP1 no CPT: -9%; VP16 counter: -2%; DT40 TDP1 CPT: -10%; RORg inh: -4%; IL1B secr inh: 13
